Assay results reported in paper PMC7155171, “Probing the Open Global Health Chemical Diversity Library for Multistage-Active Starting Points for Next-Generation Antimalarials” (ACS Infectious Diseases, 2020).

Key:
[1] = tested on: P. berghei liver stage (PbLuc); set-up: species or system HepG2-A16-CD81; P. berghei luciferase sporozoite infection of hepatocytes, liver stage luminescence; details: inhibitor; for PbLuc primary screen (10uM): inhibition % (n=1): 48 h
[2] = tested on: HepG2-A16-CD81 hepatocytes; set-up: Uninfected hepatocyte viability, CellTiter-Glo luminescence; details: cytotoxicity primary screen, inhibitor

| Structure (SMILES) | PbLuc primary screen (10uM): inhibition % (n=1) [1] [%] | PbLuc primary screen (2uM): inhibition % (n=1) [1] [%] | HepG2 toxicity primary screen (10uM): inhibition % (n=1) [2] [%] |
| --- | --- | --- | --- |
| COc1cccc(C2=NN=CC2=C2NC(CN3CCCC3)=NO2)c1 [DDD01247208] | 34 | 45.82 | -23.2 |
| CCc1nc(CN(C)C2CCN(CCn3cc(C#N)cn3)C2)no1 (stereo not drawn) [DDD01304196] | 41.4 | -38.96 | -6.12 |
| CCc1c(C)[nH]c2cc(C3CCN(Cc4cccc(F)c4)C3)nn2c1=O (stereo not drawn) [DDD01060569] | 77.3 | 65.74 | -6.43 |
| Cc1ccc(CN2CCc3c([nH]c4cc(C5CC5)nn4c3=O)C2)s1 [DDD01058491] | 44.3 | 31.81 | -3.69 |
| COCC(=O)N1Cc2[nH]c3c(C)c(-c4cccs4)nn3c(=O)c2C1 [DDD01056747] | 27.2 | 46.04 | -4.81 |
| CC(=O)N1CCCN(C(=O)CCOc2ccc(C(C)C)cc2)CC1 [DDD01298039] | 52.5 | 36.9515 | -13 |
| Cc1[nH]n(C2CCS(=O)(=O)C2)c(=O)c1Cc1ccccc1Cl (stereo not drawn) [DDD01026964] | 34.1 | -0.8948 | -45.665 |
| COc1cc2c(cc1-c1nc3c[nH]n(C(C)C(C)C)c-3n1)OCO2 (stereo not drawn) [DDD01255421] | 31.9 | 7.665 | 8.61 |
| COc1cc(F)ccc1-c1nc2c(C3CC3)[nH]n(C)c-2n1 [DDD01248843] | -24.9 | -27.89 | -1.72 |
| COCCC(=O)N1Cc2[nH]c3c(C)c(-c4cccs4)nn3c(=O)c2C1 [DDD01056578] | -5.78 | -12.93 | -1.19 |
